Calls of active or inactive are those of the source.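 How the source made its calls: active means valid curve fit with half-effect dose at most 10 µM and total binding change across doses of 30 points or more; inactive means the rest.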
Test system: Rab7
Experiment: inhibitors of Bodipy-GTP binding across eight GTPases, SAR follow-up, selectivity assay for Cdc42 probe extension project, biochemical, round 1 SAR, Mg buffer, multiplex flow cytometry (AID 588477)
Conditions: GST-GTPase beads; series mostly up to 100 µM

| Structure (SMILES) | outcome |
| --- | --- |
| O=C(C#Cc1ccccc1)c1cccc([N+](=O)[O-])c1 | inactive |
| COc1ccc(C2CC(c3ccccc3)=NN2c2ccc(S(N)(=O)=O)cc2)cc1 (configuration not stated) | inactive |

From PubChem BioAssay AID588477 (NMMLSC, 2011)
